Bioassay records as filed in PubChem.
A selection: hits, their analogues and other compounds. The true share with any hit is near 19%.
KB-3-1 tox: KB-3-1 parental cell cytotoxicity. KB-3-1 viability, CellTiter-Glo ATP luminescence, 72 h. Potency, µM (doses to about 46.1 µM), usual class: cytotoxic. 400,000 tested, 1.4% active; note: nearly all actives have a fitted effect of over 60% in size
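Cytotoxicity in the drug-sensitive parental line KB-3-1 was scored as loss of CellTiter-Glo luminescence following 72 h incubation with compound. Values come from curve fitting of normalized concentration-response data.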
HT1080NT lethal: kills 2HG-producing HT-1080-NT fibrosarcoma cells; Potency, µM (titrated, usually from 46.1 µM), inactives show top-dose activity, negative = less viability, actives largely listed as cytotoxic; HT-1080-NT fibrosarcoma viability, CellTiter-Glo ATP luminescence, 48 h; 360,000 tested, 1.6% active;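 note: NT is the 2HG producing partner of a matched IDH1 knockdown line; 0% = DMSO-treated cells and -100% = media-only wells without cells; nearly all actives have a fitted effect of over 55% in size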
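Viability by CellTiter-Glo luminescence after 48 h compound exposure at 37C of HT-1080-NT cells (750/well, RPMI, 5% FBS). % activity scaled between DMSO wells and medium-only wells, then curve-fitted and categorized by curve class.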
DT40 TDP1 no CPT: qHTS for Inhibitors of human tyrosyl-DNA phosphodiesterase 1 (TDP1): qHTS in cells in absence of CPT; DT40 Tdp1-/- hTDP1 cells, no CPT, ATP luminescence, 48 h; Potency, µM (titrated, usually from 46.2 µM), without a hit: at the highest dose activity change, negative = growth inhibition, actives largely listed as inhibitors; 420,000 tested, 15% active; AID 686978, 2013; note: nearly all actives have a fitted effect of over 55% in size
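DT40 Tdp1-/-;hTDP1 cells, no CPT (DMSO vehicle only), 400 cells/well; compounds pin-transferred; ≥48 hr, 37 °C; CellTiter-Glo 30 min RT dark, luminescence read.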
HT1080 IDH1KD tx: kills HT-1080 cells with IDH1 knockdown; HT-1080 IDH1 knockdown viability, ATP luminescence, 48 h; Potency, µM (titrated, usually from 46.1 µM), for the others: top-dose activity, negative = toxicity, usual class: cytotoxic; 360,000 tested, 2% active; AID 686971;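 note: 0% = DMSO wells and -100% = cell-free medium wells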
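% activity derives from luminescence (CellTiter-Glo), normalised to DMSO and no-cell wells. HT-1080-IDH1KD cells, 750/well, had 48 h compound exposure at 37 °C.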
TDP1 cell CPT: growth inhibition of DT40 Tdp1-/-;hTDP1 cells with camptothecin (screen for TDP1 inhibitors) | chicken DT40 Tdp1-/-;hTDP1 cells + 20 nM CPT, ATP luminescence, 48 h | Potency, µM (doses to about 46.2 µM), without a hit: at the highest dose activity change, negative = growth inhibition, actives largely listed as inhibitors | 420,000 tested, 12% active | AID 686979; note: nearly all actives have a fitted effect of over 55% in size
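Chicken DT40 Tdp1-/- cells stably complemented with human TDP1 were seeded at 400 cells/well in medium containing 20 nM camptothecin, exposed to pin-transferred compounds, and grown at 37 °C for at least 48 hr. Viability was read as ATP luminescence.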
KB-V1 cytotox: kills drug-selected multidrug resistant KB-V1 cells; KB-V1 MDR cells viability, CellTiter-Glo, 72 h; Potency, µM (top dose mostly 46.1 µM), hits mostly cytotoxic; 400,000 tested, 3.4% active; AID 1347076; note: nearly all actives have a fitted effect of over 60% in size
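Compound-treated KB-V1 multidrug-resistant cells, 72 h, 37 degrees C; viability by CellTiter-Glo. Fitted qHTS curves give the values.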
* marks the source's active call; other numbers are inactive results; [ ] = dose if it differs, or a comment. Calls come from the whole dose curve; as a rule, active = well fitted curve in the direction sought with a large enough effect; inconclusive = small, poorly fitted or top-dose-only effect, or another doubt; inactive = no such curve, though single readings can be large; an effect the other way counts as inactive or inconclusive. Unless noted, % is set by controls: 0 for no effect and ±100 for the full control effect; potency is the fitted concentration of half-maximal effect.

Screening CCOC(=O)c1c(C)nc2sc(C(=O)Nc3ccccc3)c(N)c2c1-c1ccc(OC)cc1 returned KB-3-1 tox inactive, HT1080NT lethal inconclusive, DT40 TDP1 no CPT 14.6µM*, HT1080 IDH1KD tx inconclusive, TDP1 cell CPT inconclusive and KB-V1 cytotox inconclusive.
Screening Cc1ccnc(N2CCC(C(=O)Nc3ccc4c(c3)CCC4)CC2)n1 returned KB-3-1 tox inactive, HT1080NT lethal 13.6%, DT40 TDP1 no CPT inconclusive, HT1080 IDH1KD tx 12.5%, TDP1 cell CPT inconclusive and KB-V1 cytotox inactive.
For CCOC(=O)c1c(-c2ccc(OC)c(OC)c2)csc1NC(=O)c1ccccc1F the results were KB-3-1 tox inactive, DT40 TDP1 no CPT -13.0%, TDP1 cell CPT -19.5% and KB-V1 cytotox inactive.
Screening COc1ccc(Cc2nc3ccc(C(=O)N(C)CCc4cnn(C)c4)cc3o2)cc1OC returned KB-3-1 tox inconclusive, HT1080NT lethal -21.2%, DT40 TDP1 no CPT 8.2µM*, HT1080 IDH1KD tx -1.9%, TDP1 cell CPT inconclusive and KB-V1 cytotox inconclusive.
Screening Cc1ccc(S(=O)(=O)N2CCN(c3nc(-n4cncn4)nc4ccccc34)CC2)cc1 returned HT1080NT lethal 1.8%, DT40 TDP1 no CPT inconclusive, HT1080 IDH1KD tx 9.8% and TDP1 cell CPT 4.7%.
`Cn1c(N)c(C(=O)COC(=O)c2ccc(OC(F)F)cc2)c(=O)n(C)c1=O` gave KB-3-1 tox inactive, HT1080NT lethal -0.4%, DT40 TDP1 no CPT inconclusive, HT1080 IDH1KD tx 0.0%, TDP1 cell CPT -6.4% and KB-V1 cytotox inactive.
Screening O=c1cc(CN2CCOCC2)c2ccccc2o1 returned KB-3-1 tox inactive, HT1080NT lethal 6.1%, DT40 TDP1 no CPT -0.5%, HT1080 IDH1KD tx 10.0%, TDP1 cell CPT -12.3% and KB-V1 cytotox inactive.
For COc1ccc(-c2nc(N)nc(N)n2)c(O)c1 the results were KB-3-1 tox inactive, HT1080NT lethal -6.1%, DT40 TDP1 no CPT 16.4µM*, HT1080 IDH1KD tx -6.8%, TDP1 cell CPT 14.6µM* and KB-V1 cytotox inactive.
For O=C1NC(=Nc2ccccc2)S/C1=C\c1cccs1 the results were KB-3-1 tox inactive, HT1080NT lethal 3.5%, DT40 TDP1 no CPT inconclusive, HT1080 IDH1KD tx -4.6%, TDP1 cell CPT inconclusive and KB-V1 cytotox inactive.
`Cc1ccc2nc(N3CCC(C(=O)NCc4ccc(F)cc4)CC3)[nH]c2c1` gave KB-3-1 tox inactive, DT40 TDP1 no CPT inconclusive, TDP1 cell CPT inconclusive and KB-V1 cytotox inactive.
COC(=O)c1c(C)oc(C)c1S(=O)(=O)NCc1ccc(OC)cc1 was read as KB-3-1 tox inactive, HT1080NT lethal 7.0%, DT40 TDP1 no CPT -23.3%, HT1080 IDH1KD tx 2.9%, TDP1 cell CPT -6.4% and KB-V1 cytotox inactive.
`COc1ccc(Cl)cc1-c1nc(-c2ccc(NC(=O)c3cccs3)cc2)no1` gave KB-3-1 tox inconclusive, HT1080NT lethal -13.2%, DT40 TDP1 no CPT 20.6µM*, HT1080 IDH1KD tx -20.0%, TDP1 cell CPT inconclusive and KB-V1 cytotox inactive.
CN(Cc1ccon1)C(=O)c1cnn(-c2nccc(-c3ccc4c(c3)OCO4)n2)c1C1CC1 was read as DT40 TDP1 no CPT -14.9% and TDP1 cell CPT 1.2%[9.04 µM].
N[C@@H](Cc1ccccc1)C(=O)N1CCC(C(=O)NCC(=O)NCC(=O)O)CC1 was read as KB-3-1 tox inactive, HT1080NT lethal 13.6%, DT40 TDP1 no CPT 2.1%, HT1080 IDH1KD tx -1.8%, TDP1 cell CPT -1.3% and KB-V1 cytotox inconclusive.
Screening COc1ccc(N(C(=O)Cn2nnc(-c3ccccc3F)n2)C(C(=O)NCC2CCCO2)c2ccc(Cl)cc2)cc1 (centres undefined) returned KB-3-1 tox inconclusive, HT1080NT lethal -0.5%, DT40 TDP1 no CPT 9.2µM*, HT1080 IDH1KD tx -0.5%, TDP1 cell CPT inconclusive and KB-V1 cytotox inactive.
`CCOc1cc(NS(=O)(=O)c2ccc(Cl)cc2)c(OCC)cc1NC(=O)CC(C)C` gave KB-3-1 tox inactive, HT1080NT lethal inconclusive, DT40 TDP1 no CPT 17.8µM*, HT1080 IDH1KD tx inconclusive, TDP1 cell CPT 22.4µM* and KB-V1 cytotox 11.2µM*.
For CCOC(=O)C1(Cc2ccccc2C)CCCN(C(=O)c2cc(C3CC3)[nH]n2)C1 (centres undefined) the results were KB-3-1 tox inactive, HT1080NT lethal -2.5%, DT40 TDP1 no CPT inconclusive, HT1080 IDH1KD tx -1.0%, TDP1 cell CPT -24.3% and KB-V1 cytotox inconclusive.
`CCN(CC)CCN1C(=O)C2C(C(=O)Nc3cccc(C)c3)C3C=CC2(O3)C1C(=O)NC1CCCC(C)C1C` (centres undefined) gave KB-3-1 tox inactive, HT1080NT lethal -18.1%, DT40 TDP1 no CPT -0.2%, HT1080 IDH1KD tx -19.9%, TDP1 cell CPT -3.0% and KB-V1 cytotox inactive.
`COc1ccccc1-c1nc(C#N)c(N2CCC(Cc3ccccc3)CC2)o1` gave KB-3-1 tox inconclusive, HT1080NT lethal -16.1%, DT40 TDP1 no CPT 18.4µM*, HT1080 IDH1KD tx -13.7%, TDP1 cell CPT inconclusive and KB-V1 cytotox inactive.
For Cc1ccc(CN2CCCCC2C(=O)Nc2ccc(Oc3cccnc3)cc2)o1 (centres undefined) the results were KB-3-1 tox 5.17µM*, HT1080NT lethal inconclusive, DT40 TDP1 no CPT 7.31µM*, HT1080 IDH1KD tx -20.6%, TDP1 cell CPT 5.17µM* and KB-V1 cytotox 8.2µM*.
`O=C(C1CCN(c2nc3ccccc3[nH]2)CC1)N1CCN(c2ccccc2)CC1` gave KB-3-1 tox inactive, DT40 TDP1 no CPT inconclusive, TDP1 cell CPT inconclusive and KB-V1 cytotox inactive.
Screening CC(=O)c1ccc2c(c1)CC1(C2)Cc2cc3c(cc2C1)C(=O)CC3 (centres undefined) returned KB-3-1 tox 3.66µM*, HT1080NT lethal inconclusive, DT40 TDP1 no CPT 3.26µM*, HT1080 IDH1KD tx inconclusive, TDP1 cell CPT 5.17µM* and KB-V1 cytotox 2.59µM*.
